39 compounds from PubChem BioAssay AID571 (The Scripps Research Institute Molecular Screening Center, 2007) can be followed below.

The whole screen tested about 65,000 compounds, of which about 640 (0.98%) were called active.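 The calls were made as follows: active = inhibition above a set limit, the mean inhibition across every tested compound plus 3 SD (cut at about 29% in these data); inactive = the rest.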 Only a selection was taken, and actives are over-represented in it overall.

The target in this assay is 5-hydroxytryptamine receptor 1E (Homo sapiens) (UniProt P28566). In words: 5-HT1E receptor antagonists, primary screen, cell-based, HTS (AID 571).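 Also: signal is the 460 over 535 nm emission ratio of beta-lactamase substrate; 0% = agonist plus DMSO wells and 100% = wells without agonist.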 As to conditions: CHO 5-HT1E Ga15 NFAT-bla reporter, FRET, antagonist; at 6 µM; active compounds read high.
Chain of 5-hydroxytryptamine receptor 1E (Homo sapiens) (P28566 whole entry, looked up): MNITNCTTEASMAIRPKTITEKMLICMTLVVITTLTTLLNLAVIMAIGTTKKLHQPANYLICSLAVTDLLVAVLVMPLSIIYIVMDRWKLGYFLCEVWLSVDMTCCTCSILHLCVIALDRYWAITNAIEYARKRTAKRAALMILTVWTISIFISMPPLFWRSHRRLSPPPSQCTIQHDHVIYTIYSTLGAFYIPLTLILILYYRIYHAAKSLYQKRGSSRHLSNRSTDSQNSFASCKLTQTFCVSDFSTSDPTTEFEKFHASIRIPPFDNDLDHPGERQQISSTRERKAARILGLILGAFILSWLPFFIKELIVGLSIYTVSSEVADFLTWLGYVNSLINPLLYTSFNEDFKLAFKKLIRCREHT
In general, inhibition refers to the drop in the measured response relative to a control, in per cent. Consider `COc1ccc(N=Cc2c(O)[nH]c3ccccc23)cc1OC`, for which the inhibition is -3.2% (inactive).

`CC(C)(C)C(=O)CCN1C(=O)C2(OCCO2)c2ccccc21`: the inhibition is -0.27% (inactive). The value for `Cc1nc2cc(-c3ccc(F)cc3)nn2c(N2CCOCC2)c1C` was -1.31% (inactive); that for `CCOCCN(C=O)c1cccc(OC)c1` was -9.77% (inactive).

For the compound `Cc1cccc(CSc2nnc(Cn3c(=O)sc4ccccc43)n2C)c1`, the inhibition was -7.45% (inactive). As for `Fc1ccc2[nH]c3c(N4CCSCC4)ncnc3c2c1`, the figure is 54.9% (active). The value for `Cc1ccc(SCc2cc(=O)[nH]c(N3CCCCC3)n2)cc1` was 2.38% (inactive); that for `C[N+](C)(C)CCOP(=O)([O-])OC[C@H](O)CO` was -4.74% (inactive); that for `COc1ccc(C)cc1S(=O)(=O)NC1CCCCC1` was -3.9% (inactive). As for `CSc1nnc(CNC(=O)c2ccccc2)n1-c1ccc(F)cc1`, the figure is 4.06% (inactive); as for `O=C(CN1C(=O)COc2ccccc21)Nc1ccc(F)cc1`, 6.81% (inactive).

Consider `CCN1CCCC1CNc1ncnc2c1[nH]c1ccc(F)cc12` (centres undefined), for which the inhibition was -8.46% (inactive). Regarding `COc1ccc(CCNC(=O)c2ccc3c(c2)NC(=O)C(N2CCOCC2)S3)cc1OC` (centres undefined), the inhibition was -4.16% (inactive).

As to `Nc1nonc1-c1nc2ccccc2n1Cc1ccc(F)cc1`, the inhibition is 8.52% (inactive).

Regarding `CCCCC(=O)Nc1ccc2c(c1)OCCO2`, the inhibition is -10.5% (inactive). The value for `CCCCOC(=O)c1ccc(N2C(=O)CC(N3CCN(C/C=C/c4ccccc4)CC3)C2=O)cc1` (centres undefined) was -8.79% (inactive); that for `CC(C)c1nc(N2CCOCC2)c(C#N)c2c1COC(C)(C)C2` was 10.4% (inactive). As for `CC1(C)Cc2c(C#N)c(SCc3nc4ccccc4[nH]3)nc(N3CCOCC3)c2CO1`, the figure is 28.9% (active). In the case of `Cc1c(C(=O)NCCN2CCOCC2)sc2nc(-c3ccc(F)cc3)cn12`, the inhibition was -2.05% (inactive).

As for `Fc1ccc2[nH]c3c(N4CCN(Cc5ccc6c(c5)OCO6)CC4)ncnc3c2c1`, the inhibition is 27.4% (inactive). The value for `COC(=O)Nc1nc2ccc(Sc3ccccc3)cc2[nH]1` was 65.7% (active); that for `OCc1n[nH]c(CO)n1` was 6.12% (inactive); that for `COc1cc(N=Cc2c(O)[nH]c3ccccc23)cc(OC)c1OC` was 4.31% (inactive). As for `CCOc1ccc(C(=O)Nc2ccncc2)cc1`, the figure is 5.74% (inactive).

Regarding `CC(=O)c1ccc(Oc2cc(C)nc(-n3nc(C)cc3C)n2)cc1`, the inhibition is 78.3% (active). As for `Cc1cccc(Cn2c(SCCO)nc3c2c(=O)n(C)c(=O)n3C)c1`, the figure is -1.41% (inactive). As for `Cc1ccc(NC(=O)N2CCC(C(=O)NCc3ccc(F)cc3)CC2)cc1`, the figure is -1.42% (inactive).

On to `CCC(=O)N(Cc1cc2cc(OC)ccc2[nH]c1=O)c1ccccc1C`, for which the inhibition is 15.6% (inactive). As for `COC(=O)c1ccc(NCC(=O)c2ccccc2)cc1`, the figure is -2.89% (inactive); as for `CN1CCN(Cc2nc3c(c(=O)n(C)c(=O)n3C)n2Cc2cccc3ccccc23)CC1`, 1.52% (inactive); as for `Cc1cccc(NC(=O)CN2CCCN(S(=O)(=O)c3ccc(Br)s3)CC2)c1`, 12.7% (inactive). The value for `NC(=O)C1(N2CCCCC2)CCN(C(=O)c2ccc(C#Cc3ccccc3)o2)CC1` was 2.52% (inactive).

For `CC[C@]1(O)CC2CN(CCc3c([nH]c4ccccc34)[C@@](C(=O)OC)(c3cc4c(cc3OC)N(C=O)[C@H]3[C@@](O)(C(=O)OC)[C@H](OC(C)=O)[C@]5(CC)C=CCN6CC[C@]43[C@@H]65)C2)C1` (some centres undefined), the inhibition was 71.9% (active). As for `Cc1ccc(N(CC(O)CN2CCCC2)S(=O)(=O)c2ccccc2)cc1` (centres undefined), the figure is -0.23% (inactive); as for `C=CCSc1nnc(Cn2c(=O)sc3ccccc32)n1C`, 1.57% (inactive). Take `CCSc1ncnc2c(C#N)c3n(c12)CCCCC3`: the inhibition was 47.6% (active). As for `CCOC(=O)c1cc(-c2nnc(-c3cc(OC)c(OC)c(OC)c3)o2)c(C)nc1C`, the figure is -9.6% (inactive). As for `CCCCCC(=O)Nc1ccc2oc(-c3ccncc3)nc2c1`, the figure is 4% (inactive).

Take `O=C(CC1CCCCC1)Nc1c2c(nn1-c1ccc(F)cc1)CS(=O)(=O)C2`: the inhibition was 3.57% (inactive).
